Results filed as inconclusive are left out. The source made the active and inactive calls. The call rests on the fitted dose curve; in most records, active means well fitted inhibition curve with a large enough effect; inconclusive means small, poorly fitted or top-dose-only effect; inactive means flat fitted curve, though single readings scatter.
Target: Luciferin 4-monooxygenase (Photinus pyralis) (UniProt P08659)
Assay: FLuc inhibitory activity for the follow-up compounds in a biochemical assay with 1mM ATP
Details: purified P. pyralis luciferase, luminescence; series mostly up to 57.5 µM
Summary of the method: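 qHTS, 12 concentrations from ~60uM down to 0.3nM, against 10nM firefly luciferase; substrates at 1mM ATP and 10uM D-luciferin, in 50mM Tris acetate pH 7.5, 10mM Mg acetate; light output imaged.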

Sequence of Luciferin 4-monooxygenase (Photinus pyralis) (P08659 whole entry, looked up): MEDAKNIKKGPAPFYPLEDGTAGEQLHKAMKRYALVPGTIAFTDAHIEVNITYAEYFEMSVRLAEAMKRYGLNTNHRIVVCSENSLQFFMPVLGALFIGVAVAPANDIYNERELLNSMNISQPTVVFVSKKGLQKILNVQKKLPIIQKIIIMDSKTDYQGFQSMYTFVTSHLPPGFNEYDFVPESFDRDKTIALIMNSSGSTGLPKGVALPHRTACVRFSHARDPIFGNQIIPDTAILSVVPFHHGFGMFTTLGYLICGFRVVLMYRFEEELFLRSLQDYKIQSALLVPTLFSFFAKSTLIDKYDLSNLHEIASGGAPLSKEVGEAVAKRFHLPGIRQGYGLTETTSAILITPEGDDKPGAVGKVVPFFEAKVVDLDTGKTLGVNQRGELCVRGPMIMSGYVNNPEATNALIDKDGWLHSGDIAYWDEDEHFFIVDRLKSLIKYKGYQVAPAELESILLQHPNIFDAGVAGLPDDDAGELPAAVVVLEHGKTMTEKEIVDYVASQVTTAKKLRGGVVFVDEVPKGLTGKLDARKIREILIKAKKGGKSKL

Potency, active:
Nc1ccccc1-c1nc2ccccc2s1 2910 nM
Nc1ccc2nc(-c3ccc(O)cc3)sc2c1 183 nM
COc1ccc(C(=O)Nc2cccc(C(=O)O)c2)cc1S(=O)(=O)N1CCCC1 14600 nM

Source: PubChem BioAssay AID602364 (National Center for Advancing Translational Sciences (NCATS), 2012)
